PubChem BioAssay AID1014 (NMMLSC, 2008)
Activity calls are given as the source filed them. Cut-off read from the data, not from the text of the source: active = inhibition of mean fluorescence above about 33%; inactive = the rest.

Test: blockers of bacterial quorum-sensing reporter fluorescence – flow cytometry, SAR analogs, SAR follow-up (AID 1014);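 note: Staphylococcus aureus RN6390 with RNAIII-GFP reporter stimulated by AIP; bacteria incubated with compound for 3 hours at 37 °C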
Conditions: at 20 µM, stronger effect = higher value; inhibition of percent positive cells: measured here: percent reporter-positive cells

SMILES | inhibition of mean fluorescence | inhibition of percent positive cells [%]
COc1ccc(S(=O)(=O)c2n[nH]n3c2nc(=O)c2ccccc23)cc1 | 34.1% (active) | -1.8
O=C(CCN1CCN(c2ccccc2)CC1)Nc1ccc2c(c1)OCO2 | 5.8% (inactive) | 1.3
CCOC(=O)c1c(-c2ccc(OC)cc2)oc2ccc(O)cc12 | -20.8% (inactive) | 0.1
CC(C)c1ccc(NC(=O)C(c2ccc3c(c2)OCO3)N2CCN(C(=O)c3ccco3)CC2)cc1 (stereo not given) | -33.9% (inactive) | -1.4
CC1CCN(CC2CCN(C(=O)Nc3ccc4c(c3)OCCO4)CC2)CC1 | -3.7% (inactive) | 0
CCOC(=O)c1cnc2ccc(OC(F)(F)F)cc2c1Nc1ccccc1C(=O)O | 22.4% (inactive) | 0.6
O=C(NC1CCCC1)C(c1cc2c(cc1[N+](=O)[O-])OCO2)N1CCN(C2CCCCC2)CC1 (stereo not given) | -24.8% (inactive) | -1.4
CC(=O)Nc1ccc(Nc2nc3c(S(=O)(=O)c4ccccc4)nnn3c3ccccc23)cc1 | -8% (inactive) | 3.3
O=C1CS/C(=N\C(=O)N2c3ccccc3Sc3ccccc32)N1 | 91.4% (active) | 52.4
COc1ccc(C(=O)c2coc3ccc(O)cc23)cc1 | 5% (inactive) | 0.8
Cc1cccc(Nc2c(F)c(F)c(F)c(F)c2C(=O)O)c1 | -16.8% (inactive) | -0.2
CCc1ccc(S(=O)(=O)c2n[nH]n3c2nc(=O)c2ccccc23)cc1 | 87.7% (active) | 53.5
N#Cc1c(NC(=O)CN2C(=O)c3ccccc3C2=O)oc(-c2ccccc2)c1-c1ccccc1 | 41.7% (active) | 0.2
O=C(NCC(c1cccnc1)N1CCN(Cc2ccccc2)CC1)c1ccccc1 (stereo not given) | 12.3% (inactive) | -0.4
COc1ccc(NC(=O)C(c2cc3c(cc2[N+](=O)[O-])OCO3)N2CC(C)CC(C)C2)cc1 (stereo not given) | 49.3% (active) | 0.5
O=C(O)c1ccccc1Nc1c([N+](=O)[O-])c(=O)oc2ccccc12 | -23.2% (inactive) | -1.7
COc1ccc(C(=O)N2CCC(C(=O)Nc3ccc4c(c3)OCO4)CC2)cc1 | -3.1% (inactive) | 0
COc1cccc(Nc2c(F)c(OC)c(F)c(F)c2C(=O)O)c1 | -6.6% (inactive) | 0
COc1cccc(-n2cc(C(=O)N=C3NC(=O)CS3)c3ccccc3c2=O)c1 | -5.7% (inactive) | 0
Cc1ccccc1Nc1c(F)c(F)c(F)c(F)c1C(=O)O | -18.8% (inactive) | -1.9
Cc1cc(C)nc(Nc2ccc(Br)cc2C(=O)O)n1 | 17.1% (inactive) | 0.6
O=C(Nc1ccc2c(c1)OCO2)C1CCN(Cc2cnn(-c3ccccc3)c2-n2cccc2)CC1 | -33.1% (inactive) | -0.6
Cc1oc2ccc(O)cc2c1C(=O)O | -20.2% (inactive) | -0.5
COc1ccc(Nc2nc3c(S(=O)(=O)c4ccc(C)cc4)nnn3c3ccsc23)cc1 | -6.2% (inactive) | -0.3

SMILES | inhibition of mean fluorescence | inhibition of percent positive cells [%]
O=C(O)c1ccccc1Nc1cccc2c1C(=O)c1ccccc1C2=O | 58.7% (active) | 10
COc1c(F)c(F)c(C(=O)O)c(Nc2cc(C)cc(C)c2)c1F | -29.1% (inactive) | -2
CCc1ccc(Nc2nc3c(S(=O)(=O)c4ccccc4)nnn3c3ccccc23)cc1 | 20.8% (inactive) | -1.2
O=C(NCC(c1cccnc1)N1CCN(c2ccccc2F)CC1)c1cccc(Cl)c1 (stereo not given) | 67.2% (active) | 3.5
COc1ccc(Nc2nc3c(S(=O)(=O)c4ccccc4)nnn3c3ccsc23)cc1 | -41.7% (inactive) | 0.3
CC1CCCN(C(C(=O)Nc2ccc(C(C)C)cc2)c2ccc3c(c2)OCO3)C1 (stereo not given) | 23.8% (inactive) | 0.5
O=C(CSc1cn(CC(=O)N2CCCCC2)c2ccccc12)Nc1ccc2c(c1)OCO2 | -6.3% (inactive) | -0.1
COc1c(F)c(F)c(C(=O)O)c(Nc2ccccc2)c1F | -23.9% (inactive) | -2.3
Cc1ccc(S(=O)(=O)c2nnn3c2nc(Nc2ccc(C(C)C)cc2)c2ccccc23)cc1 | 12.6% (inactive) | -1.7
Cc1nnc2c3ccccc3nc(Nc3ccccc3C(=O)O)n12 | 18.4% (inactive) | -0.2
CC(C)c1ccc(NC(=O)C(c2ccc3c(c2)OCO3)N2CCOCC2)cc1 (stereo not given) | 2.7% (inactive) | -0.1
CC(C)c1ccc(S(=O)(=O)c2nnn3c2nc(N)c2ccccc23)cc1 | 11.1% (inactive) | 0.3
COc1c(F)c(F)c(C(=O)O)c(Nc2ccc(C)cc2C)c1F | 67.8% (active) | 13.3
Cc1ccc(Nc2ncccc2C(=O)O)cc1 | -7.8% (inactive) | -1.3
CCOC(=O)c1c(-c2ccccc2)oc2ccc(O)cc12 | 13.3% (inactive) | -0.9
CN1CCN(C(C(=O)NC2CCCCC2)c2cc3c(cc2[N+](=O)[O-])OCO3)CC1 (stereo not given) | -5.8% (inactive) | -0.4
CCOC(=O)C1=C(c2ccccc2)NC(SCC(=O)Nc2sc3c(c2C(=O)OCC)CCCC3)=C(C#N)C1c1ccco1 (stereo not given) | -27.4% (inactive) | 0.1
Cc1ccc(Nc2c(F)c(F)c(F)c(F)c2C(=O)O)cc1 | 9.9% (inactive) | -0.2
COc1c(F)c(F)c(C(=O)O)c(Nc2ccc(C)cc2)c1F | 9.1% (inactive) | -1.6
O=C(NCC(c1cccnc1)N1CCN(c2ccc(F)cc2)CC1)c1cccs1 (stereo not given) | 20.1% (inactive) | -0.3
O=C(NC1CCCCC1)C(c1cc2c(cc1[N+](=O)[O-])OCO2)N1CCCCC1 (stereo not given) | 12% (inactive) | -0.2
O=C(Nc1ccc2c(c1)OCO2)C1CCCN(C(=O)c2cnn(-c3ccccc3)c2-n2cccc2)C1 (stereo not given) | -23.9% (inactive) | 0.1
CC1CCCN(C(C(=O)Nc2ccc(C(C)C)cc2)c2cc3c(cc2[N+](=O)[O-])OCO3)C1 (stereo not given) | 14.1% (inactive) | -0.2
O=C(NCC(c1cccnc1)N1CCN(c2ccccc2F)CC1)c1ccccc1 (stereo not given) | -24.2% (inactive) | -1.5

SMILES | inhibition of mean fluorescence | inhibition of percent positive cells [%]
O=C(NCC(c1cccnc1)N1CCN(c2ccccc2F)CC1)c1ccccc1F (stereo not given) | -1.3% (inactive) | -0.4
O=C(NC1CCCC1)C(c1cc2c(cc1[N+](=O)[O-])OCO2)N1CCN(c2ccccc2)CC1 (stereo not given) | -13.2% (inactive) | -1.6
COc1cc(C(=O)NCC(c2cccnc2)N2CCN(c3ccccc3F)CC2)cc(OC)c1OC (stereo not given) | -57.3% (inactive) | -1.5
N#Cc1c(NC(=O)c2cc3ccccc3c(=O)o2)sc2c1CCCCCC2 | -18.3% (inactive) | 0.2
CC(=O)c1cc2c(cc1NC(=O)CN1CCN(C(c3ccccc3)c3ccccc3)CC1)OCO2 | 38.7% (active) | 0.4
Nc1c(Nc2ccccc2C(=O)O)c2ccccc2oc1=O | 0% (inactive) | -2.2
O=C(Nc1ccc2c(c1)OCCO2)C(c1ccc(F)cc1)N1CCCCC1 (stereo not given) | 12.6% (inactive) | -0.6
Cc1ccc(S(=O)(=O)c2nnn3c2nc(Nc2cc(C)cc(C)c2)c2ccccc23)cc1 | -4% (inactive) | -1.1
COc1ccc(C(=O)NCC(c2cccnc2)N2CCN(c3ccc(F)cc3)CC2)cc1 (stereo not given) | -13.4% (inactive) | -0.3
COc1ccc(S(=O)(=O)c2nnn3c2nc(Nc2ccccc2)c2ccccc23)cc1 | -22.4% (inactive) | 0.4
CC(C)c1ccc(S(=O)(=O)c2n[nH]n3c2nc(=O)c2ccccc23)cc1 | 80.5% (active) | 22.1
O=C(NCC(c1cccnc1)N1CCN(c2ccc(F)cc2)CC1)C1CC1 (stereo not given) | -43% (inactive) | 0.1
O=C(NCC(c1cccnc1)N1CCN(c2ccccc2F)CC1)C1CCCCC1 (stereo not given) | -12.9% (inactive) | -0.1
O=C(NCC(c1cccnc1)N1CCN(c2ccc(F)cc2)CC1)c1cccc(Cl)c1 (stereo not given) | -11.7% (inactive) | -0.1
O=C(NCC(c1cccnc1)N1CCc2ccccc2C1)c1ccc(F)c(F)c1 (stereo not given) | -6.4% (inactive) | -0.1
CC1CCN(C(=O)Cn2cc(SCC(=O)Nc3ccc4c(c3)OCO4)c3ccccc32)CC1 | -4.6% (inactive) | -0.2
CCc1ccc(S(=O)(=O)c2nnn3c2nc(Nc2ccc(Oc4ccccc4)cc2)c2cc(Cl)ccc23)cc1 | -16.6% (inactive) | -0.1
COc1ccc(Nc2nc3c(S(=O)(=O)c4ccc(Cl)cc4)nnn3c3ccccc23)cc1 | -19.3% (inactive) | -0.9
COc1ccc(N2CCN(C(CNC(=O)c3cccc(Cl)c3)c3cccnc3)CC2)cc1 (stereo not given) | -42% (inactive) | -1.7
CCOC(=O)c1c(C)oc2cc(Br)c(O)c(C=O)c12 | -4.5% (inactive) | 2.9
O=C(O)c1cc([N+](=O)[O-])cc([N+](=O)[O-])c1Nc1ccc(Cl)cc1 | -16.3% (inactive) | 0.2
COc1cccc(C(=O)NCC(c2cccnc2)N2CCN(c3ccccc3OC)CC2)c1 (stereo not given) | 10.5% (inactive) | -0.3
